Results filed as inconclusive are left out. Activity calls are given as the source filed them. The call rests on the fitted dose curve; in most records, active means well fitted curve in the direction sought with a large enough effect; inconclusive means small, poorly fitted or top-dose-only effect, or another doubt; inactive means no such curve, though single readings can be large; an effect the other way counts as inactive or inconclusive.
Tests used:
[1] = biological target: Aldehyde dehydrogenase, mitochondrial (Homo sapiens) (UniProt P05091); assay: qHTS for Inhibitors of the Aldehyde Dehydrogenase Family (ALDH2) Primary screen (AID 2061308);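 further: plate controls were vehicle for no effect and reference inhibitor for full effect; nearly all actives have a fitted effect of over 55% in size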
[2] = biological target: Retinaldehyde dehydrogenase 3 (Homo sapiens) (UniProt P47895); assay: qHTS for Inhibitors of the Aldehyde Dehydrogenase Family (ALDH1A3) Primary screen (AID 2061315);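 further: plate controls were DMSO vehicle for no effect and reference inhibitor for full effect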
[3] = biological target: Aldehyde dehydrogenase 1A1 (Homo sapiens) (UniProt P00352); assay: qHTS for Inhibitors of the Aldehyde Dehydrogenase Family (ALDH1A1) Confirmatory screens (AID 2061316); further: potency means the concentration at half of the fitted maximal effect; nearly all actives have a fitted effect of over 65% in size
[4] = BET inhibitor-based combinations targeting novel dependencies in MECOM-rearranged (r) AML: SET-2 cell line (AID 2202231); settings: SET-2 AML cells viability, CellTiter-Glo luminescence, 48 h; viability: stronger effect = lower value, concentration not given here; further: nearly all actives have a fitted effect of over 35% in size; further: potency means the concentration at half of the fitted maximal effect;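 on viability: plate controls were DMSO treated cells for no effect and wells without cells for full effect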
In short: (§1)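 Cells were plated at 500 per well and exposed to an 11-point dose series of each drug for 48 hr. Viability was measured by CellTiter-Glo luminescence, normalized to DMSO and empty-well controls, and summarized as AUC and per-cell-line Z-AUC.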

[5] = BET inhibitor-based combinations targeting novel dependencies in MECOM-rearranged (r) AML: OCI-AML3 cell line (AID 2202232); settings: Potency: OCI-AML3 viability; further: nearly all actives have a fitted effect of over 35% in size; further: potency means the concentration at half of the fitted maximal effect
In short: as §1

[6] = BET inhibitor-based combinations targeting novel dependencies in MECOM-rearranged (r) AML: MV-4-11 cell line (AID 2202233); further: potency means the concentration at half of the fitted maximal effect; nearly all actives have a fitted effect of over 45% in size
In short: (§2)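 Activity is given as area under the curve and as Z-AUC, mean-centred within each cell line. It comes from 11-point dose curves normalized to DMSO and empty wells. CellTiter-Glo luminescence was read after 48 hr drug exposure of 500 cells/well.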

[7] = BET inhibitor-based combinations targeting novel dependencies in MECOM-rearranged (r) AML: HNT-34 cell line (AID 2202234); further: nearly all actives have a fitted effect of over 35% in size; further: potency means the concentration at half of the fitted maximal effect
In short: as §2

[8] = BET inhibitor-based combinations targeting novel dependencies in MECOM-rearranged (r) AML: UCSD-AML1 cell line (AID 2202235); further: nearly all actives have a fitted effect of over 40% in size; further: potency means the concentration at half of the fitted maximal effect
In short: as §2

[9] = BET inhibitor-based combinations targeting novel dependencies in MECOM-rearranged (r) AML: AML-191 cell line (AID 2202236; further: nearly all actives have a fitted effect of over 35% in size; further: potency means the concentration at half of the fitted maximal effect)
In short: as §1

[10] = BET inhibitor-based combinations targeting novel dependencies in MECOM-rearranged (r) AML: AML-194 cell line (AID 2202237; further: nearly all actives have a fitted effect of over 40% in size; further: potency means the concentration at half of the fitted maximal effect)
In short: as §1

c1nc(NC[C@@H]2CCCO2)c2cc(-c3ccc4c(c3)OCO4)ccc2n1
active: Potency [3] 20.1 µM
inactive: Potency [1] | Potency [2]

Cc1ccc(CNc2ccccc2C(=O)Nc2nc(-c3ccccc3)cs2)cc1
inactive: Potency [1] | Potency [2]
active: Potency [3] 22.5 µM

C=CC(=O)N1CCC(Oc2cc3c(Nc4ccc(Cl)c(Cl)c4F)ncnc3cc2OC)CC1
active: Potency [4] 20.9 µM | Potency [5] 13.2 µM | Potency [6] 10.5 µM | Potency [7] 16.6 µM
inactive: Potency [1] | Potency [2]

Cc1nnc(C[C@@H]2C=C(c3ccc(Cl)cc3)c3ccccc3-n3c(C)nnc32)o1
inactive: Potency [1] | Potency [2]
active: Potency [4] 0.662 µM | Potency [5] 0.332 µM | Potency [6] 0.235 µM | Potency [8] 2.09 µM | Potency [9] 3.32 µM | Potency [10] 5.25 µM

COC(=O)c1ccccc1-c1ccc(/C=c2\sc3nc4cc(Br)cnc4n3c2=O)o1
active: Potency [3] 11.3 µM
inactive: Potency [1] | Potency [2]

C[C@H]1[C@H](O)O[C@@H]2O[C@@]3(C)CC[C@H]4[C@H](C)CC[C@@H]1[C@@]24OO3
active: Potency [4] 1.32 µM | Potency [5] 1.18 µM | Potency [6] 0.662 µM | Potency [7] 1.18 µM | Potency [8] 3.32 µM | Potency [9] 2.95 µM | Potency [10] 4.68 µM
inactive: Potency [1] | Potency [2]

Cc1c(F)ccc(C(=O)Nc2cc([N+](=O)[O-])ccc2N2CCN(C)CC2)c1Cl
inactive: Potency [1] | Potency [2] | viability [4] 110% | Potency [5] | Potency [7] | Potency [8] | Potency [9] | Potency [10]
active: Potency [6] 3.32 µM

Cc1cc(CN2CCN(c3c(Br)cnc4nc(-c5ccc(N6CCN(C)CC6)cc5)[nH]c34)CC2)no1
inactive: Potency [1] | Potency [2]
active: Potency [4] 9.34 µM | Potency [5] 8.33 µM | Potency [6] 0.332 µM | Potency [7] 1.48 µM | Potency [8] 2.63 µM | Potency [9] 5.25 µM | Potency [10] 4.17 µM

From PubChem BioAssay (NCATS)
